Here are results for eight molecules from PubChem BioAssay.

Values joined by “and” are separate entries in the source; they are usually repeats but may differ in a detail not shown here. Identical values can stand only once. Active and inactive are the calls of the source.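 The calls were made as follows, unless noted: active = compounds whose cell count with miR-34 switched on is under 0.7 times the count with it off; inactive = the rest.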 Numbered stars: 1 amine (or outer) side, 2 acyl side, 3 side chain; on linkers, the order of the positions; unused ones are H or OH. Bridge positions count the residues as written; N and C are the ends. Square brackets hold non-standard residues; d marks the D form. Peptide text beside a SMILES is read from it. * marks the point of attachment. X4 = NC1=N[C@@H]([C@H](N[*:1])C(=O)[*:2])C[C@H](O)N1; ΔAla(Z-3-ureido) = NC(=O)N/C=C(\N)C(=O)O; β3hOrn = NCCC[C@H](N)CC(=O)*; Dap = NC[C@H](N)C(=O)O

The nature of assay [1]: compounds altering viability of human ES cells (AID 493140; call rule not given here;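 also: cells exposed to compounds for four days before counting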). To be noted: human embryonic stem cell survival screen; stronger effect = higher value.
Assay [2] is described as follows: P. berghei load reduction in hepatocytes – cell-based, HepG2, luciferase luminescence, HepG2 viability, primary screen (AID 624349; in the data active = parasite load remaining mostly below about 12%, no sharp cut-off; inactive = mostly above about 10%;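 also: 100% = mean of DMSO negative control wells on the same plate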). The following applies: P. berghei liver stage in HepG2, luciferase luminescence, concentration not given here; parasite load remaining: stronger effect = lower value; viability: measured here: HepG2 viability without parasites.
The nature of assay [3]: signal quenchers or enhancers, Cy5 substrate/SSB – biochemical, NIH Clinical Collection, E. coli SSB, artefact control for HCV NS3 helicase inhibitor project (AID 743268; call rule not given here). To be noted: Cy5-oligo bound E. coli SSB, fluorescence interference.
For assay [4], the system named is Hepatitis C virus NS3 helicase. Briefly: blockers of NS3h binding to DNA – biochemical, fluorescence polarization, NIH Clinical Collection, primary screen (AID 743270; call rule not given here). To be noted: NS3 helicase binding to Cy5-dT15 DNA, stronger effect = higher value, concentration not given here.
For assay [5], the target named is Single-stranded DNA-binding protein (Escherichia coli (strain K12)) (UniProt P0AGE0). Briefly: SSB-ssDNA binding inhibitors – biochemical, fluorescence polarization, NIH Clinical Collection, counter-screen for HCV NS3 helicase inhibitor project (AID 743271; in the data active = inhibition above about 28%). To be noted: E. coli SSB-DNA binding, stronger effect = higher value, concentration not given here. (Polarisation of emitted light reports the rotation of a fluorescent probe.)

A short description of assay [6]: compounds distorting NS3 helicase fluorescence signal – biochemical, NIH Clinical Collection, artefact control for HCV NS3 helicase inhibitor project (AID 743272; call rule not given here). The following applies: fluorescence interference counterscreen, HCV NS3 helicase assay; stronger effect = lower value. (A counterscreen serves to expose hits that act by an unwanted route or on another target.)
A short description of assay [7]: viability loss with induced miR-34 in A549 – imaging, A549 dox-inducible miR-34, nuclei and caspase counts, primary screen (AID 1347080). To be noted: A549 miR-34 inducible, Hoechst nuclei count, 48 h.
Assay [8] can be described thus: MELAS cybrid and Rieske KO viability enhancers – cell-based, MELAS cybrids, Rieske KO mouse fibroblasts, CellTiter-Glo, primary screen (AID 1508586;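 active = mean z-score across replicates of 1.96 or higher in either the MELAS or the Rieske mutant cell line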;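 also: z relative to plate mean and SD of compound and empty wells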). The following applies: low glucose.
In assay [9] the target is NAD(+) hydrolase SARM1 (Homo sapiens) (UniProt Q6SZW1). Briefly: blocking NAD cleavage by SARM1 SAM-TIR – cell lysate, NAD-Glo luminescence (AID 1508614;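 active = compound whose remaining NAD level is above about 45 nM, limit read from the data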;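 also: higher remaining NAD means stronger inhibition of SARM1 NADase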). To be noted: SAM-TIR HEK293T lysate NADase, at 1 µM, stronger effect = higher value.
Sequence of NAD(+) hydrolase SARM1 (Homo sapiens) (Q6SZW1 whole entry, looked up, the tested form may be a part): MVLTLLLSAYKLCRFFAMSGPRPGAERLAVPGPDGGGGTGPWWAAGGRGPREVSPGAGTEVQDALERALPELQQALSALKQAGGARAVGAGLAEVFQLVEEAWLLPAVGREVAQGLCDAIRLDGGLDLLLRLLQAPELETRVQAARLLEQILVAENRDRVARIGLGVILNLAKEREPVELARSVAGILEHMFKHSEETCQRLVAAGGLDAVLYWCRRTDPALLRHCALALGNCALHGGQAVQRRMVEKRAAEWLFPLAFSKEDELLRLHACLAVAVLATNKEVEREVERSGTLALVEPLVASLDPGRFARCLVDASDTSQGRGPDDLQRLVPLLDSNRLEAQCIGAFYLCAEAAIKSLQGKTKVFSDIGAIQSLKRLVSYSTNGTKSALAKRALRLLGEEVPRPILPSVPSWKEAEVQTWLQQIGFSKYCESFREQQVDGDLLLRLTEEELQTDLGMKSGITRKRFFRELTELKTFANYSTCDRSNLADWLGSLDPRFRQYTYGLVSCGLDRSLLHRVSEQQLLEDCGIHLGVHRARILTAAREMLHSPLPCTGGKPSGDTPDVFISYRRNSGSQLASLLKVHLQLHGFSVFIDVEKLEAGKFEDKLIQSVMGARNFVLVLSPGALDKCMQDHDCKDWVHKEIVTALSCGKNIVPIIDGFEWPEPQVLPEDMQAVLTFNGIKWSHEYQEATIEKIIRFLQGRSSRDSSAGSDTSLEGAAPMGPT
Assay [10] concerns the target Mitogen-activated protein kinase 7 (Homo sapiens) (UniProt Q13164). Briefly: Gal4-ERK5 driven luciferase induction – cell-based, HTS, primary screen (AID 1508626;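 active = luciferase signal above three times the same-plate solvent-only control wells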;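 also: luciferase driven by Gal4-ERK5 fusion binding five Gal4 sites before minimal TATA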). To be noted: HeLa Gal4-ERK5 transactivation, 18 h, at 5 µM, stronger effect = higher value.
Assay [11] is described as follows: galactose survival enhancers in mitochondrial complex I cybrids – cell-based, galactose medium, ATP luminescence, primary screen (AID 1645843;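 active = z-score of at least 1.8 in each of two replicates, scored against plate mean and spread of sample wells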;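 also: positive z means more ATP and so rescue of galactose-driven cybrid death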). To be noted: complex I mutant cybrid cells, 72 h, stronger effect = higher value.
[12] abbreviates: stronger effect = lower value, cell number ratio, induced over uninduced.
Setting [13] is: measured here: relative caspase fold change +Dox/-Dox.
[14] abbreviates: measured here: total cells with miR-34 induction, stronger effect = lower value.
[15] abbreviates: measured here: total cells without miR-34 induction.
Setting [16] is: MELAS cybrid survival, CellTiter-Glo 48 h, stronger effect = higher value.
The mark [17] stands for this setting: Rieske KO mouse fibroblast survival, CellTiter-Glo 72 h.

Sequence of Mitogen-activated protein kinase 7 (Homo sapiens) (Q13164 whole entry, looked up, the tested form may be a part): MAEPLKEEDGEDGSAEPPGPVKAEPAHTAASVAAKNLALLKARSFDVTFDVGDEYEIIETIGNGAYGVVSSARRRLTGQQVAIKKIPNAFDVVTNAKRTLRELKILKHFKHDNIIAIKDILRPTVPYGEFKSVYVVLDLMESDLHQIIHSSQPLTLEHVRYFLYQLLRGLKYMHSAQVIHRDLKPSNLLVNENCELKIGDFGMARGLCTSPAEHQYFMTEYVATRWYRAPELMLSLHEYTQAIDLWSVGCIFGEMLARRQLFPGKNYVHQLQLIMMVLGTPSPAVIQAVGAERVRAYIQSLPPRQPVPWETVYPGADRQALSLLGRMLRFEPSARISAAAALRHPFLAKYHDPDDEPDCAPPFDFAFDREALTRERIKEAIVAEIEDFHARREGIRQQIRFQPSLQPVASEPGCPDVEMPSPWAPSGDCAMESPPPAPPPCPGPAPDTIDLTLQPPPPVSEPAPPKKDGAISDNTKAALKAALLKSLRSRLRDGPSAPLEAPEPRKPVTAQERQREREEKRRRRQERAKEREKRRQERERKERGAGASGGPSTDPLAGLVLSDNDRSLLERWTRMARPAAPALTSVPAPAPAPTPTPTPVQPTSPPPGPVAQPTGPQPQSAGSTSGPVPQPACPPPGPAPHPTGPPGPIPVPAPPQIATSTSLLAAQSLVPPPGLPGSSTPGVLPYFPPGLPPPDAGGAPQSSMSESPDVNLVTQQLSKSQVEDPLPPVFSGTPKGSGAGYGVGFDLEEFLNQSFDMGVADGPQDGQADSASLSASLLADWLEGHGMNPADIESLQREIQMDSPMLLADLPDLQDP

As a reminder, the viability is a read-out of living cells in per cent, often relative to untreated cells. What is called inhibition is the change of the read-out against control, counted positive when it falls. Turning to `C[C@]12CC[C@@H]3c4ccc(OS(=O)(=O)O)cc4CC[C@H]3[C@@H]1CCC2=O`, the survival in assay [1] is 5.67 (inactive). Besides, the parasite load remaining in assay [2] is 64.3% (inactive) and 61.4% (inactive). Also, the viability in assay [2] was 99.3% and 74.8%. Further, the fluorescence ratio is 1.03 (inactive) in assay [3] and 1.01 (inactive) in [6]. Moreover, the figures for the inhibition in assay [4] and in assay [5] were -1.09% (inactive) and -2.76% (inactive), respectively. Further, the fold change in [7] (setting [12]) is 0.873 (inactive); in [7] (setting [13]) it was 0.967. Also, the results for the cell count in assay [7] (setting [14]) and in [7] (setting [15]) were 9010 and 10300, respectively. Besides, the z-score in [8] (setting [16]) was -0.105 (inactive); in [8] (setting [17]), -0.186. For the same molecule, the remaining NAD in assay [9] was 10 nM (inactive). The luciferase signal in assay [10] was 76 AU (inactive).

Consider `OB(O)c1cc2ccccc2s1`, for which the values for the fold change in assay [7] (setting [12]) and in assay [7] (setting [13]) were 0.864 (inactive) and 0.659, respectively. In addition, the values for the cell count in [7] (setting [14]) and in assay [7] (setting [15]) were 7300 and 8450, respectively. For the same molecule, the figures for the z-score in assay [8] (setting [16]), in assay [8] (setting [17]) and in assay [11] were -0.459 (inactive), 0.539 and 0.265 (inactive), respectively.

Turning to `Nc1nc(NCc2ccncc2)c2cn[nH]c2n1`, the figures for the fold change in assay [7] (setting [12]) and in assay [7] (setting [13]) were 0.931 (inactive) and 0.844, respectively. Also, the cell count in [7] (setting [14]) came out at 8290; in [7] (setting [15]), 8900. Further, the z-score in [8] (setting [16]) is -0.45 (inactive); in assay [8] (setting [17]), -0.366; in assay [11], -0.535 (inactive).

Turning to `NCCC[C@H](N)CC(=O)N[C@H]1CNC(=O)[C@H]([C@H]2C[C@H](O)NC(N)=N2)NC(=O)/C(=C/NC(N)=O)NC(=O)[C@H](CO)NC(=O)[C@H](CO)NC1=O` (β3hOrn-[Dap]SS[ΔAla(Z-3-ureido)][X4]; lactam 1-C), the parasite load remaining in assay [2] was 90.6% (inactive). This molecule gave a viability in assay [2] of 75%. Also, the fold change in [7] (setting [12]) was 0.967 (inactive); in [7] (setting [13]), 0.791. The cell count in assay [7] (setting [14]) came to 9150; in [7] (setting [15]), 9470. Also, the z-score in assay [8] (setting [16]) is -0.695 (inactive); in assay [8] (setting [17]) it was -0.532. Also, in assay [9], the remaining NAD is 10 nM (inactive).

In the case of `O=c1c(-c2ccc(O)cc2)coc2cc(OC3OC(CO)C(O)C(O)C3O)ccc12` (centres undefined), the fold change in assay [7] (setting [12]) was 1.06 (inactive); in [7] (setting [13]), 0.687. The cell count was found to be 5800 in assay [7] (setting [14]) and 5490 in assay [7] (setting [15]). In addition, the z-score is 0.694 (inactive) in [8] (setting [16]), -0.345 in assay [8] (setting [17]) and 0.515 (inactive) in assay [11].

On to `NC(=O)NC(CCC(=O)O)C(=O)O` (centres undefined), for which the fold change was 0.857 (inactive) in assay [7] (setting [12]) and 0.229 in assay [7] (setting [13]). The cell count in assay [7] (setting [14]) worked out at 8940; in assay [7] (setting [15]), 10400. In addition, the z-score was 0.385 (inactive) in assay [8] (setting [16]), -0.000429 in [8] (setting [17]) and 0.4 (inactive) in assay [11].

Turning to `CCCn1cc(-c2ccnc(NC3CCN(Cc4cccnc4)CC3)n2)c(C)n1`, the fold change in assay [7] (setting [12]) was 0.82 (inactive); in assay [7] (setting [13]), 2. Besides, the figures for the cell count in assay [7] (setting [14]) and in [7] (setting [15]) were 3430 and 4180, respectively. Moreover, the z-score in [8] (setting [16]) is -0.647 (inactive); in [8] (setting [17]), 0.672; in assay [11], -0.55 (inactive).

For `CCOC(=O)O[C@]1(C(=O)COC(=O)CC)CC[C@H]2[C@@H]3CCC4=CC(=O)C=C[C@]4(C)[C@H]3[C@@H](O)C[C@@]21C`, the survival in assay [1] is 5.17 (inactive). For the same molecule, the parasite load remaining in assay [2] was 80.7% (inactive). This molecule came in with a viability in [2] of 80.3%. Besides, the fold change is 0.839 (inactive) in assay [7] (setting [12]) and 0.816 in assay [7] (setting [13]). Moreover, the cell count was 5980 in assay [7] (setting [14]) and 7130 in assay [7] (setting [15]). Also, the values for the z-score in assay [8] (setting [16]) and in [8] (setting [17]) were -0.565 (inactive) and 0.21, respectively. In [9], the remaining NAD is 10 nM (inactive).
